Bioassay records deposited in PubChem by several laboratories.
Compounds with a hit are over-represented: about 5% of the library has one in this group of screens.
SENP7 block: SENP7 protease inhibitors, primary screen, biochemical, luminescence, uHTS | Sentrin-specific protease 7 (Homo sapiens), Q9BQF6 | actives 1.5% (n = 330,000) | AID 434973, 2010 | recombinant SENP7, Z-RLRGG-aminoluciferin luminescence, 40 min | inhibition, % at 5 µM;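 active means inhibition above about 50% at the single test dose, limit read from the data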;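 further: plate controls were DMSO with enzyme for no effect and no enzyme buffer wells for full effect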
Target sequence (Q9BQF6 706-1050 limits assumed): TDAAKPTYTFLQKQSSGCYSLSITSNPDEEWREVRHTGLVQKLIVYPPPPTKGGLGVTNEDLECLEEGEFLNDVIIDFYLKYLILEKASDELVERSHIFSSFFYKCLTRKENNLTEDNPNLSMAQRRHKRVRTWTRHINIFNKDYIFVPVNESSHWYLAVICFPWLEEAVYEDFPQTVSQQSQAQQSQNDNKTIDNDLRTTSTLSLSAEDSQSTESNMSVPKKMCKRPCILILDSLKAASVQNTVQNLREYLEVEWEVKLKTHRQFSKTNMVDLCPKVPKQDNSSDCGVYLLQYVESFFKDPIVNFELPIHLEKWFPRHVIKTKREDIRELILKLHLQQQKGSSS
SENP8 block-1: human SENP8 protease inhibitors, primary screen, biochemical, fluorescence, Nedd8 protein substrate, uHTS; actives 0.64% (n = 360,000); inhibition, % at 20 µM; recombinant SENP8; Sentrin-specific protease 8 (Homo sapiens), Q96LD8; in the data active means inhibition mostly above about 40%, no sharp cut-off; inactive means mostly below about 27%
Target sequence (Q96LD8 whole entry, looked up): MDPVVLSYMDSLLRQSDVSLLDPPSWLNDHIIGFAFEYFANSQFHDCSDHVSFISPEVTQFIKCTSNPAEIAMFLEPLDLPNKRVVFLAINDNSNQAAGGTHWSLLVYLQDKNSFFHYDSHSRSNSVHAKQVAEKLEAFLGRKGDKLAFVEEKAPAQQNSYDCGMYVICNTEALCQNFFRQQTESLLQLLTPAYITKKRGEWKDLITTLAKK
AHR act: AHR activators, primary screen, cell-based, luminescence, luciferase reporter, human | Aryl hydrocarbon receptor (Homo sapiens), P35869 | AHR-responsive luciferase reporter cells | activation, % at 5 µM | actives 2.5% (n = 320,000) | AID 2796, 2010; in the data active means activation above about 47%;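 further: 0% = vehicle wells and 100% = reference agonist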
EBI2 block: EBI2 receptor antagonists, beta-arrestin recruitment, primary screen, cell-based, luminescence, 7a,25-OHC stimulation, uHTS. actives 0.81% (n = 360,000). inhibition, % at 5 µM. AID 651636, 2012. 7a,25-OHC stimulated; in the data active means inhibition above about 38%;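 further: enzyme fragment complementation signal reports receptor beta-arrestin coupling in cells; 0% = agonist plus DMSO wells and 100% = wells without agonist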
SENP8 block-2: SENP8 protease inhibitors, primary screen, biochemical, luminescence; inhibition, % at 10 µM; actives 1.2% (n = 330,000); AID 2540, 2010; purified SENP8, Z-RLRGG-aminoluciferin cleavage; in the data active means inhibition above about 50%
SENP6 block: SENP6 protease inhibitors, primary screen, biochemical, luminescence, uHTS; AID 2599, 2010; inhibition, % at 10 µM; Recombinant SENP6 catalytic domain, aminoluciferin luminescence; Sentrin-specific protease 6 (Homo sapiens), Q9GZR1; actives 1.8% (n = 330,000);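 active means inhibition above about 50% at the single tested dose, limit read from the data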;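 further: plate controls were DMSO wells with enzyme for no effect and DMSO wells lacking enzyme for full effect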
SENP8 inh conf: human SENP8 protease inhibitors, confirmation, biochemical, Nedd8 protein substrate, single concentration | purified SENP8, Nedd8-AMC/pro-Nedd8 cleavage fluorescence, 30 min | inhibition, % at 25 µM | actives 15% (n = 1,400) | shares compounds with SENP8 block-1; in the data active means inhibition mostly above about 39%, no sharp cut-off; inactive means mostly below about 34%
Numbers without * were called inactive; / = no result given.

SMILES	SENP7 block	SENP8 block-1	AHR act	EBI2 block	SENP8 block-2	SENP6 block	SENP8 inh conf
COc1c(OC)c(O)c2c(=O)c(O)c(-c3ccccc3)oc2c1OC	7	42*	25	2	7	-5	5
CCCNC(=O)C(Cc1ccc(Br)cc1)NC(=O)c1ccc(C#N)cc1 (stereo unspecified)	-6	11	1	4	-9	-18	/
Cc1ccc(/C=C/C(=O)c2ccc(O)cc2)cc1	59*	42*	1	34	63*	86*	1
O=C(CSc1nnc(CNC(=O)c2c(F)cccc2F)o1)NCc1ccco1	-7	4	2	-5	-15	-4	/
CCOc1ccc(OCC)c(NC(=O)Cn2c(C)nc3ccccc3c2=O)c1	2	4	7	5	-5	3	/
O=C(/C=C/[C@H]1O[C@@H](n2ccc(=O)[nH]c2=O)[C@H](O)[C@@H]1O)N1CCN(Cc2ccc(F)cc2)CC1	/	22	/	-4	/	/	/
COc1ccccc1N(CC(=O)NC1CCCC1)C(=O)c1csnn1	0	45*	-4	-4	2	3	3
COc1ccc(C(=O)NC2=NCCS2)cc1	-2	8	13	-10	1	7	/
CCOc1ccc(S(=O)(=O)NC(C)C)cc1C(N)=O	3	13	-1	-2	5	-4	/
CNc1ccc(/C=C2\COc3ccccc3C2=O)cc1[N+](=O)[O-]	-18	50*	2	17	-6	-8	14
CC1(C)C2CCC1(C)C(SC(=N)N)C2 (stereo unspecified)	/	14	/	-3	/	/	/
Cc1ccc(-n2[nH]c(C)c(/C=N/Nc3ccc([N+](=O)[O-])cc3[N+](=O)[O-])c2=O)cc1C	5	40*	17	13	9	-1	29
CC(=O)c1c(O)cc(O)c(C(C)=O)c1O	2	45*	0	3	-2	1	20
Cc1cc(Cl)ccc1OCC(=O)N1CCCCC1	-10	11	20	8	-18	-7	/
COc1ccc(NC(=O)[C@@H]2[C@@H]3C(=O)N(C4CCCCC4)C(=O)[C@@H]3C3c4ccccc4C=CN32)cc1 (stereo partly specified)	6	64*	90*	14	2	9	38*
Cc1[nH][nH]c(=O)c1C(c1c(C)[nH][nH]c1=O)c1cn(C)c2ccccc12	/	77*	/	11	/	/	50*
O=C(/C=C/c1cccs1)c1ccc([N+](=O)[O-])cc1	-5	50*	-1	1	-7	-10	8
Cn1cccc1CNC(=S)Nc1ccccc1Cl	-8	40*	2	-2	-4	-16	13
O=C(N/N=C/c1ccc(Cl)c([N+](=O)[O-])c1)c1cc(-c2ccc3c4c(cccc24)CC3)n[nH]1	-1	12	31	27	0	-27	/
Cc1[nH]n(-c2ccccc2)c(=O)c1-c1ccccc1	5	12	-1	-11	2	5	/
O=C(O)c1cccc(Br)c1	/	42*	/	-3	/	/	4
Cc1ccc(NC(=O)CS(=O)CC(=O)NCCCc2ccccc2)cc1Cl (stereo unspecified)	0	41*	1	-2	-5	-8	17
CSc1nnc(C)c(/C=C/NOCc2cccc(F)c2)n1	2	40*	3	-3	3	20	57*
CC(=O)OC1CCC2(C)C(=CCC3C2CCC2(C)C3CC3OC4(CCC(C)CN4)C(C)C32)C1 (stereo unspecified)	4	51*	/	-1	-8	-8	13
O=C(Cn1cc([N+](=O)[O-])cn1)Nc1ccc(Cn2cc(Br)cn2)cc1	-6	40*	14	-8	-12	-12	5
SMILES	SENP7 block	SENP8 block-1	AHR act	EBI2 block	SENP8 block-2	SENP6 block	SENP8 inh conf
CN(Cc1cn(-c2ccccc2)nc1-c1ccc(Cl)cc1)C(=O)CCC(=O)O	-1	40*	9	-18	10	3	15
Brc1cc2c(cc1CSc1ncccn1)OCO2	-4	9	26	-4	-3	-24	/
Cc1nonc1OC(C)CNc1ccc([N+](=O)[O-])cc1 (stereo unspecified)	2	46*	-1	12	4	-2	24
CC(C)Nc1ccc(C(CC(N)=O)NC(=O)c2ccccc2)cc1[N+](=O)[O-] (stereo unspecified)	4	44*	3	7	-1	-10	7
CC1(/[N+]([O-])=C/c2ccc(Cl)cc2Cl)CCCCC1=O (stereo unspecified)	5	46*	-2	1	6	19	0
COc1ccc(NC(=O)COC(=O)CC2CC3CCC2C3)c([N+](=O)[O-])c1 (stereo unspecified)	-1	40*	2	11	-6	1	23
O=C(NCc1ccc(N2CCCC2=O)cc1)c1ccc(F)cc1	-2	21	2	-3	7	-11	/
COc1ccc(S(=O)(=O)N2CCNC(=O)CC2)cc1	8	14	2	11	-2	-15	/
CCOCCOc1cc(NCc2ccccc2)c2ncn(C(C)C)c2c1	/	40*	/	-11	/	/	80*
CC(C)C[C@H](NC(=O)N1CC(=O)Nc2ccccc21)C(=O)N[C@H](Cc1c[nH]c2ccccc12)C(=O)O	7	51*	16	-1	-11	0	5
COc1ccccc1-c1oc2ccccc2c1C#CC1(O)CCCCC1	5	-475	4	-1	-4	2	/
CCOC(=O)N1CCC(Nc2ccc(N3C(=O)C4CCCCC4C3=O)cc2[N+](=O)[O-])CC1 (stereo unspecified)	8	38*	2	-8	1	-22	22
Fc1ccccc1-c1csc(=Nc2cccnc2)n1CC1CCCO1 (stereo unspecified)	-3	12	23	-3	-1	-13	/
O=C(N/N=C/c1c[nH]c2ccccc12)c1ccncc1	7	17	26	1	1	2	/
Cc1ccc(CCNC(=O)c2cccc(NC3=NC4CS(=O)(=O)CC4S3)c2)cc1 (stereo unspecified)	-2	11	1	-12	2	-8	/
Cc1ccc(C(=O)NCC(=O)OCC(=O)N(CC(C)C)c2c(N)n(Cc3ccccc3)c(=O)[nH]c2=O)cc1	7	32*	-2	1	-1	3	27
